Inconclusive results are not listed. Unmarked numbers belong to inactive results. Active and inactive are the calls of the source. The call rests on the fitted dose curve; in most records, active means well fitted inhibition curve with a large enough effect; inconclusive means small, poorly fitted or top-dose-only effect; inactive means flat fitted curve, though single readings scatter. Square brackets hold non-standard residues; d marks the D form. Peptide text beside a SMILES is read from it. Dolaproine = CO[C@@H]([C@@H]1CCCN1)[C@@H](C)C(=O)O; Dil = CC[C@H](C)[C@H](NC)[C@@H](CC(=O)O)OC; NMeV = CN[C@H](C(=O)O)C(C)C
Assay: Identification of antibody-drug conjugate (ADC) payloads which are substrates of ATP-binding cassette drug efflux transporters: ABCG2-H460-MX20 cell line with Ko143
Settings: H460-MX20 (ABCG2) + Ko143, CellTiter-Glo viability, 48 h; series mostly up to 28.7 µM; activity change, negative = cytotoxicity: at the top concentration
Excerpt: Antibody-drug conjugates (ADCs) feature an antibody recognizing a specific protein joined to a potent toxic payload. Numerous antibody-drug conjugates have received FDA approval; however, clinical resistance arises. Resistance mechanisms include decreased expression or mutation of the antibody target, impaired payload release, or increased expression of ATP-binding cassette (ABC) efflux transporters associated with multidrug resistance. We therefore sought to characterize the interaction of ABC multidrug transporters with ADC payloads. We performed a high-throughput screen with 27 common ADC payloads using cells lines expressing ABC transporters P-glycoprotein (P-gp, encoded by ABCB1) or ABCG2 (encoded by ABCG2). Confirmatory assays were also performed using cells transfected to express P-gp, ABCG2, or MRP1 (encoded by ABCC1). Several commonly used ADC payloads were substrates of P-gp, including calicheamicin gamma1, monomethyl auristatin E, DM1, and DM4. All the pyrrolobenzodiazepines tested - SJG136, SGD-1882, SG2057, and SG3199 - were substrates of P-gp, ABCG2, and MRP1. […] These findings highlight the risk of transporter-mediated resistance with certain ADC payloads and underscore the importance of selecting payloads that evade ABC transporter recognition in future ADC development.
HEK-293 cells were transfected with empty vector (pcDNA) or vector containing the human ABCB1 (MDR-19), ABCG2 (R-5), or ABCC1 gene (MRP1) and were maintained in EMEM with 2 mg/mL G418 added to maintain transporter expression. The HeLa derivative KB-3-1 and the P-gp overexpressing KB-8-5-11 subline were maintained in DMEM; KB-8-5-11 additionally received 100 ng/mL colchicine. H460 parental cells were obtained from the Division of Cancer Treatment and Diagnosis Tumor Repository, National Cancer Institute at Frederick, MD and were cultured in RPMI. The ABCG2 expressing subline H460 MX20 was generated by selecting H460 cells in 20 nM mitoxantrone. Media in all cases was supplemented with 10% FBS and 1% penicillin-streptomycin. We explored 27 common ADC payloads, in two orthogonal, paired cell line sets-a drug selected and transfected set for each transporter--to identify substrates of the ABC transporters P-gp and ABCG2. Compounds were sourced from Levena Biopharma (San Diego, CA), Selleck Chem (Houston, TX), ChemieTek (Indianapolis, IN), or Microsource Discovery Systems (Gaylordsville, CT). Screening was performed as previously described. Briefly, cells were plated at a density of 500 cells/well in 1536 well plates with compounds added using a 1536-head pin tool (Kalypsys, San Diego CA). Cells were incubated with cytotoxic drugs and processed with CellTiter Glo reagent (Promega, Madison, WI) to determine viability after 48 hours. P-gp substrates were identified by comparing compound activity between paired sets of low-expressing (sensitive) and over-expressing (resistant) cell lines.
In the case of `CC(C)(C)OC(=O)Nc1ccc2[nH]c(C(=O)N3C[C@@H](CCl)c4c3cc(O)c3ccccc43)cc2c1`, the Potency is reported as 6.7 nM (active).
For `COc1cccc2c1C(=O)c1c(O)c3c(c(O)c1C2=O)C[C@@](O)(C(=O)CO)C[C@@H]3O[C@H]1C[C@H](N)[C@H](O)[C@H](C)O1`, the Potency was 598 nM (active).
In the case of `CCc1c2c(nc3ccc(O)cc13)-c1cc3c(c(=O)n1C2)COC(=O)[C@]3(O)CC`, the Potency is reported as 150 nM (active).
For `CCN(C(C)=O)[C@H]1CO[C@@H](O[C@H]2[C@H](O[C@H]3C#C/C=C\C#C[C@]4(O)CC(=O)C(NC(=O)OC)=C3/C4=C\CSSSC)O[C@H](C)[C@@H](NO[C@H]3C[C@H](O)[C@H](SC(=O)c4c(C)c(I)c(O[C@@H]5O[C@@H](C)[C@H](O)[C@@H](OC)[C@H]5O)c(OC)c4OC)[C@@H](C)O3)[C@@H]2O)C[C@@H]1OC`, the Potency was 13.4 nM (active).
In the case of `COc1cccc2c1C(=O)c1c(O)c3c(c(O)c1C2=O)C[C@@](O)(C(=O)CO)C[C@@H]3O[C@H]1C[C@H]2[C@H](O[C@@H]3[C@@H](OC)OCCN32)[C@H](C)O1`, the Potency is reported as 0.2 nM (active).
In the case of `COC(=O)c1cc2c3c(cc(O)c2[nH]1)N(C(=O)c1cc2cc(OC)c(OC)c(OC)c2[nH]1)CC3CCl` (stereo not given), the Potency is reported as 0.8 nM (active).
For `CC[C@H](C)[C@@H]([C@@H](CC(=O)N1CCC[C@H]1[C@H](OC)[C@@H](C)C(=O)N[C@@H](Cc1ccccc1)C(=O)O)OC)N(C)C(=O)[C@@H](NC(=O)[C@@H](NC)C(C)C)C(C)C` (H-[NMeV]V[Dil][Dolaproine]F-OH), the Potency was 15000 nM (active).
In the case of `CC[C@H](C)[C@@H]([C@H](N)CC(=O)N1CCC[C@H]1[C@H](OC)[C@@H](C)C(=O)N[C@@H](Cc1ccccc1)c1nccs1)N(C)C(=O)[C@@H](NC(=O)[C@@H](NC)C(C)C)C(C)C`, the “activity change, negative = cytotoxicity” value is reported as -17.3%.
With `CN(C)CCOc1ccc2[nH]c(C(=O)N3C[C@@H](CCl)c4c3cc(O)c3ccccc43)cc2c1` the Potency was 0.5 nM (active).
In the case of `CCN[C@H]1CO[C@@H](O[C@H]2[C@H](O[C@H]3C#C/C=C\C#C[C@]4(O)CC(=O)C(NC(=O)OC)=C3/C4=C\CSSSC)O[C@H](C)[C@@H](NO[C@H]3C[C@H](O)[C@H](SC(=O)c4c(C)c(I)c(O[C@@H]5O[C@@H](C)[C@H](O)[C@@H](OC)[C@H]5O)c(OC)c4OC)[C@@H](C)O3)[C@@H]2O)C[C@@H]1OC`, the Potency is reported as 3.8 nM (active).
